# Bioassay records as filed in PubChem BioAssay.
# This is a sample that favours compounds with a hit; in the whole collection about 7.5% have one here.
# Rab9 prom act = Rab9 promoter activation; Huh7 Rab9 promoter-luciferase reporter, luminescence, 24 h; Potency, µM (doses to about 9.22 µM), for inactives: top-dose activation, negative = inhibition, usual class: activators; 320,000 compounds, 2.8% hits; AID 485297; further: % of control where 0% means no effect; nearly all actives have a fitted effect of over 60% in size
#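 Quantitative HTS format; Huh7 Rab9-luciferase reporter cells (1500/well) receive compound 2 h post-plating, incubate 24 h at 37 °C, then get luciferase reagent for 10 min before luminescence reading.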
# ELG1 genotoxic = genotoxicity induction in ELG1-luciferase HEK293T cells; 330,000 compounds, 1.3% hits; Potency, µM (series often up to 46 µM), for the others: at the highest dose activity change, positive = activation, actives largely listed as activators; HEK293T ELG1-luciferase reporter, luminescence, 16 h; further: % of control where 0% means no effect; nearly all actives have a fitted effect of over 60% in size
#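 16 hr compound incubation (37 °C, 5% CO2) of HEK293T cells carrying luciferase-tagged ELG1; luciferase then measured by ONE-Glo luminescence after 30 min at RT.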
# NPC1 prom act = activates the NPC1 promoter. AID 485313. Potency, µM (top dose mostly 9.22 µM), inactives show top-dose activation, hits mostly activators. Huh7 NPC1 promoter luciferase reporter, 24 h. 320,000 compounds, 2.4% hits; further: % of control where 0% means no effect; nearly all actives have a fitted effect of over 60% in size
#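 Stably transfected Huh7 (NPC1 promoter→luciferase), 1500 cells/well in Opti-MEM + 10% FBS, 2 h settle, then compound 24 h at 37 °C. Luminescence after 10 min with Amplite reagent.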
# SMN2 splice up = SMN2 splice variant enhancement | 210,000 compounds, 2.8% hits | HEK293 SMN2-luciferase splicing reporter, luminescence, 30-36 h | Potency, µM (titrated, usually from 46.1 µM), without a hit: at the highest dose activity change, positive = activation, actives largely listed as activators; further: % of control where 0% means no effect; nearly all actives have a fitted effect of over 55% in size
#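 HEK293 cells carry an SMN2 […]–luciferase reporter in which exon 7 inclusion puts luciferase in frame. Cells were plated 10-12 h before compound addition, then incubated 30-36 h at 37C. ONE-Glo luminescence was read; sodium butyrate at 4.5 mM final served as control.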
# FLuc counter = inhibits or activates purified firefly luciferase, miR-21 counter-screen; P08659; purified FLuc, Km substrates, luminescence inhibition; Potency, µM (highest dose often 57.5 µM), for the others: top-dose activity change, negative = inhibition, actives largely listed as inhibitors; 360,000 compounds, 6.9% hits; AID 588342;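 further: plate controls were vehicle for no effect and reference inhibitor for full effect; nearly all actives have a fitted effect of over 55% in size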
# Target sequence (P08659 whole entry, looked up): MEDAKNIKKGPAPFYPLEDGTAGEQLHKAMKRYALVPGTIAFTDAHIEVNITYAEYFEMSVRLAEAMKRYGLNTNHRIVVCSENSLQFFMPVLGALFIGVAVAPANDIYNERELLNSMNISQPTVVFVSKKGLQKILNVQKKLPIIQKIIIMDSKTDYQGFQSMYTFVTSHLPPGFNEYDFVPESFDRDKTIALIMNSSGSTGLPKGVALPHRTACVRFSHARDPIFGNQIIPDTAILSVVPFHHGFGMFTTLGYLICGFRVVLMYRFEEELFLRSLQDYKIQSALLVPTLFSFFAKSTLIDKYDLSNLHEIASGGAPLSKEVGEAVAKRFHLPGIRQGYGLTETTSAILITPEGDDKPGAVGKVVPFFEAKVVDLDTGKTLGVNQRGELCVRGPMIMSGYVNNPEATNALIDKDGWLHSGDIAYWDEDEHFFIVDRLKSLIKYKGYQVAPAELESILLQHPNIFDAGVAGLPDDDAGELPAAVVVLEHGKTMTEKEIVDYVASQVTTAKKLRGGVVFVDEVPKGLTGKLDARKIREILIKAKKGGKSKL
#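 Biochemical qHTS of compounds, final roughly 60 µM downward over six points, against 10 nM purified firefly luciferase using Km concentrations of substrates (10 uM D-luciferin, 10 uM ATP) in Tris acetate pH 7.5 buffer; luminescence output.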
# KinaseGlo FLuc = Kinase-Glo luciferase inhibition (counter-screen). Q27757. Kinase-Glo luciferase, ATP luminescence, 8 min. Potency, µM (highest dose often 38.3 µM), inactives show top-dose activity change, negative = inhibition, hits mostly inhibitors. 200,000 compounds, 0.28% hits; further: on the % scale 0 is the no-effect control and ±100 the full control effect; nearly all actives have a fitted effect of over 60% in size
#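 Recombinant Kinase-Glo luciferase, 10 uM ATP (linear range), luciferin; imidazole pH 7.2 / KCl / MgCl2 / Tween / BSA buffer; 8 min RT; luminescence.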
# * hit, by the source's call; ? = inconclusive; / = no result given; [ ] = remark or other dose. The call rests on the fitted dose curve; in most records, active means well fitted curve in the direction sought with a large enough effect; inconclusive means small, poorly fitted or top-dose-only effect, or another doubt; inactive means no such curve, though single readings can be large; an effect the other way counts as inactive or inconclusive. Potency means the concentration at half of the fitted maximal effect.
SMILES,Rab9 prom act,ELG1 genotoxic,NPC1 prom act,SMN2 splice up,FLuc counter,KinaseGlo FLuc
Cn1c(=O)n(C)c2cc(/C=C3/NC(=O)N(Cc4ccccc4)C3=O)ccc21,-6%,9.2µM*,-1%,7%,0%,-5%
CCOc1ccc(Cn2c(CNS(=O)(=O)c3ccc(C(C)(C)C)cc3)nc3cccnc32)cc1,/,/,/,/,-3%,/
CC1=C(C(=O)OC2CCCC2)C(c2ccccc2Cl)CC(=O)N1 (stereo not drawn),/,/,/,3%,-3%,/
CCOC(=O)CSc1nc(N)nc(C)c1Cl,-2%,-4%,1%,/,24µM*,0%
COc1ccc(C(=O)Oc2ccc(/C=N/O)cc2)cc1,-5%,8%,1%,-8%,6µM*,1%
O=C(NCCCN1CCCC1=O)c1cn(-c2ccccc2)nc1-c1ccccc1,-4%,1%,-2%,/,11µM*,/
O=[N+]([O-])c1ccccc1S(=O)(=O)Nc1ccc(-c2ccc(N3CCOCC3)nn2)cc1,19%,3%,17%,/,?,/
Cc1ccc(N2C(S)=C(C#N)C(=O)NC2c2cccs2)cc1 (stereo not drawn),1%,-1%,0%,4.5µM*,-16%,0%
Cc1ccc(-n2nnnc2SCC(=O)NC(=O)Nc2ccc3c(c2)OCCO3)cc1,?,15%,28%,19%,21µM*,2%
Cc1ccc(CCNC(=O)CCCn2c(=O)c3ccccc3n(CC(=O)Nc3cc(Cl)ccc3C)c2=O)cc1,/,/,/,24%,1%,/
CCOC(=O)C(=O)N=Nc1c(O)n(C)c2ccccc12,2%,3%,-6%,/,-8%,-2%
Nc1nc(-c2ccc(Cl)cc2)cn1N,1%,-2%,-3%,-1%,-8%,3%
Cc1[nH]n(-c2ccccc2)c(=O)c1/C=N/NC(=O)c1ccc(O)cc1O,11%,?,19%,/,2.1µM*,/
CCCCc1nc2c(c3c1C[C@H](C)OC3)CN(C(=O)N[C@H](C(=O)OC)C(C)C)CC2,/,/,/,-8%[9.22 µM],/,-1%[7.66 µM]
C/C(=N\NC(=O)c1cc(O)ccc1O)c1cccc(NC(=O)c2cccc(Cl)c2)c1,4%,7%,1%,/,8.5µM*,/
CC(=O)c1ccc(N2CCN(C(=O)c3cn(C)c(=O)c4c3c3ccccc3n4C)CC2)cc1,/,/,/,12%,-3%,/
COc1cc2c(cc1OC)C1O[C@](CCCCN3C(=O)c4ccccc4C3=O)(C2)Oc2c1c(=O)oc1ccccc21,-5%[1.84 µM],/,1%[1.84 µM],/,-4%[11.5 µM],/
O=C(Nc1ccn(Cc2ccccc2F)n1)c1ccc(COc2cccc(Br)c2)cc1,1.8µM*,?,1.6µM*,?,6.7µM*,18%
CCc1sc(C(=O)N2CCc3ccccc32)cc1C,0.35µM*,1.8µM*,1.1µM*,8.9µM*,1.9µM*,11µM*
CCOc1ccc2nc(NC(=O)CN3C(=O)C4CCCCC4C3=O)sc2c1 (stereo not drawn),21%,6%,22%,/,6µM*,/
Cc1sc2nc3ccc(NCc4ccco4)nn3c(=O)c2c1C,4%,0%,0%,16%,-13%,0%
CCOC(=O)c1sc2nc3n(c(=O)c2c1C)CCC3,15%,11%,1%,-8%,?,0%
O=C(COC(=O)c1ccco1)c1ccc2ccccc2c1,9%,10%,-2%,-15%,2.4µM*,-2%
O=C(Nc1ccc(N2CCOCC2)cc1N1CCOCC1)c1cccs1,-1%,0%,2%,3%,-13%,0%
Cc1ncc(COC(=O)C(C)C)c2cc(C(=O)Nc3ccccc3C(F)(F)F)c(=O)oc12,/,/,/,/,3%,/
CC1(CCc2ccccc2)NC(=O)N(CC(=O)Nc2ccc(OC(F)F)cc2)C1=O (stereo not drawn),/,-5%,/,/,/,/
